Our source for the growth values is PubChem BioAssay (NCI).

Some test systems named below: NCI-H23 lung; NCI-H226 lung; NCI-H322M lung; HOP-62 NSCLC; NCI-H460 lung; HOP-92 NSCLC; NCI-H522 lung; A549/ATCC NSCLC; 786-0 renal; COLO 205 colon; DU-145 prostate; K-562 leukemia; MALME-3M melanoma; MDA-MB-231 breast; RXF 393 renal; SF-268 CNS; SF-295 CNS; UACC-257 melanoma; M14 melanoma.
Common to all, as to assay: NCI-60 one-dose screen, 48 h (100 = growth as untreated, 0 = no growth, -100 = all killed)
Common to all, as to conditions: 10 µM unless noted

The panel holds about 83,000 compounds, 20% with a hit somewhere; the sample as a whole holds those more often.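 Single-dose data. Exposure time 48 hours. Values below 10 considered active.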 Values without a mark were called inactive. Activity calls are given as the source filed them.

Consider `COc1ccc(-c2cc(=O)[nH]c3c(OC)c4ccccc4c(OC)c23)cc1`, for which the growth in the assay on NCI-H23 lung is 19.2%; in the assay with NCI-H226 lung it was 39.9%; with NCI-H322M lung, 41.8%; in the assay on HOP-62 NSCLC it was 36.8%; in the assay on NCI-H460 lung, 8.71% (active); in the assay on HOP-92 NSCLC, 73.9%. For the same compound, the growth was -17.2% (active) in the assay on NCI-H522 lung; 23.6% with A549/ATCC NSCLC; 34.5% with 786-0 renal; -58.8% (active) in the assay on COLO 205 colon; 2.29% (active) in the assay on DU-145 prostate; 8.05% (active) in the assay on K-562 leukemia. In addition, the growth in the assay with MALME-3M melanoma was 51.3%; in the assay on MDA-MB-231 breast, 35.6%; in the assay on RXF 393 renal it was 9.4% (active); in the assay on SF-268 CNS it was 34.8%; in the assay with SF-295 CNS, 8.09% (active); in the assay with UACC-257 melanoma it was 73.8%. The growth in the assay with M14 melanoma is 1.54% (active).
On to `CCN(CC)CCC(=O)Nc1ccc(Cn2nnc3c2C(=O)c2nnn(Cc4ccc(NC(=O)CCN(CC)CC)cc4)c2C3=O)cc1`, for which the growth with NCI-H23 lung was -24.6% (active); in the assay on NCI-H226 lung, -49.5% (active); in the assay with NCI-H322M lung, -75.3% (active); in the assay on HOP-62 NSCLC, -34.5% (active); in the assay on NCI-H460 lung, -29.7% (active); in the assay with HOP-92 NSCLC, -44.3% (active). The growth in the assay on NCI-H522 lung was -73.5% (active); in the assay with A549/ATCC NSCLC, -58.1% (active); in the assay with 786-0 renal it was 88.7%; in the assay with COLO 205 colon, -86.7% (active); in the assay with DU-145 prostate it was -92.6% (active); in the assay with K-562 leukemia, 2.02% (active). The growth with MALME-3M melanoma is -79.5% (active); in the assay on MDA-MB-231 breast, -5.66% (active); in the assay on RXF 393 renal it was 19.9%; with SF-268 CNS, -38.1% (active); in the assay on SF-295 CNS, -57.2% (active); with UACC-257 melanoma, -56.1% (active). Further, in the assay with M14 melanoma, the growth was -16.3% (active).
Regarding `COc1cc(C2CC(=O)Nc3c2cnn3Cc2ccco2)cc2c1OCCO2` (configuration not stated), the growth is 96.6% in the assay with NCI-H23 lung; 92.4% in the assay with NCI-H226 lung; 82.5% in the assay on NCI-H322M lung; 88.3% in the assay on HOP-62 NSCLC; 76.6% in the assay on NCI-H460 lung; 109% in the assay with HOP-92 NSCLC. For the same compound, the growth in the assay with NCI-H522 lung is 44.4%; with A549/ATCC NSCLC, 80.6%; with 786-0 renal, 98%; with COLO 205 colon, 81.2%; in the assay on DU-145 prostate, 104%; in the assay with K-562 leukemia, 29.6%. Also, the growth with MALME-3M melanoma is 102%; in the assay with MDA-MB-231 breast, 101%; in the assay on RXF 393 renal it was 62.4%; with SF-268 CNS it was 82.5%; in the assay on SF-295 CNS, 62%; in the assay on UACC-257 melanoma it was 82.2%. For the same compound, the growth with M14 melanoma is 70.5%.
Take `COc1cc2c(cc1O)CCc1cc(O)cc(OC)c1-2`: the growth with NCI-H23 lung was 99.3%; with NCI-H226 lung, 87.4%; in the assay on NCI-H322M lung, 101%; with HOP-62 NSCLC, 105%; in the assay on NCI-H460 lung it was 93.8%; in the assay with HOP-92 NSCLC, 103%. In addition, the growth in the assay on NCI-H522 lung was 61.5%; in the assay on A549/ATCC NSCLC it was 87.6%; with 786-0 renal, 97.1%; with COLO 205 colon, 110%; with DU-145 prostate it was 109%; in the assay on K-562 leukemia it was 99.2%. The growth was 96.5% in the assay with MALME-3M melanoma; 83.1% in the assay on MDA-MB-231 breast; 103% in the assay on RXF 393 renal; 93.8% in the assay on SF-268 CNS; 103% in the assay on SF-295 CNS; 95.3% with UACC-257 melanoma. Besides, the growth in the assay on M14 melanoma was 94.6%.
Turning to `Cc1nc2nc(N)nc(N)c2nc1C`, the growth is 91.5% in the assay with NCI-H23 lung; 94.6% with NCI-H226 lung; 95.1% in the assay with NCI-H322M lung; 88.6% in the assay on HOP-62 NSCLC; 108% in the assay on NCI-H460 lung; 87.3% with HOP-92 NSCLC. Further, the growth in the assay with NCI-H522 lung was 89.8%; in the assay with A549/ATCC NSCLC it was 102%; with 786-0 renal, 98.4%; in the assay with COLO 205 colon, 117%; with DU-145 prostate it was 110%; in the assay with K-562 leukemia, 100%. The growth is 99.9% in the assay on MALME-3M melanoma; 94% in the assay on MDA-MB-231 breast; 105% in the assay on RXF 393 renal; 98.5% with SF-268 CNS; 90.5% in the assay with SF-295 CNS; 96.2% with UACC-257 melanoma. For the same compound, the growth with M14 melanoma is 90.9%.
Regarding `COC(=O)[C@@H]1CC[C@]2(C)[C@H](CC[C@@H]3O[C@@]32C)[C@@]1(C)CC(=O)c1ccoc1`, the growth is 98.5% in the assay on NCI-H23 lung; 91.8% in the assay on NCI-H226 lung; 102% in the assay with NCI-H322M lung; 95.1% in the assay with HOP-62 NSCLC; 101% in the assay on NCI-H460 lung; 93.3% in the assay with HOP-92 NSCLC. In addition, the growth in the assay on NCI-H522 lung is 80.4%; in the assay on A549/ATCC NSCLC, 83.3%; with 786-0 renal, 107%; with COLO 205 colon, 113%; in the assay with DU-145 prostate it was 112%; in the assay with K-562 leukemia it was 100%. For the same compound, the growth is 97.7% with MALME-3M melanoma; 88.3% with MDA-MB-231 breast; 111% with RXF 393 renal; 103% with SF-268 CNS; 104% with SF-295 CNS; 88.4% in the assay on UACC-257 melanoma. In addition, the growth with M14 melanoma was 108%.
As to `CC(=O)Oc1ccc(Nc2c3ccccc3nc3ccccc23)cc1`, the growth in the assay on NCI-H23 lung is 11.9%; in the assay with NCI-H226 lung, -59.2% (active); in the assay with NCI-H322M lung, 19.9%; in the assay with HOP-62 NSCLC, 11.2%; in the assay on NCI-H460 lung, -26.5% (active); in the assay on HOP-92 NSCLC, -3.96% (active). In addition, the growth is -69.7% (active) in the assay with NCI-H522 lung; -23.7% (active) in the assay with A549/ATCC NSCLC; 16.5% in the assay with 786-0 renal; 3.96% (active) in the assay on COLO 205 colon; 8.74% (active) in the assay on DU-145 prostate; 6.78% (active) in the assay with K-562 leukemia. The growth with MALME-3M melanoma was -33.2% (active); with MDA-MB-231 breast, 23.6%; in the assay with RXF 393 renal, -2.55% (active); with SF-268 CNS, 22%; with SF-295 CNS, -21.8% (active); in the assay with UACC-257 melanoma, -25.7% (active). Also, the growth with M14 melanoma was 20.7%.
In the case of `Clc1ccc(-c2nnc(COc3ccccc3Cl)o2)cc1`, the growth in the assay with NCI-H23 lung is 80.6%; in the assay with NCI-H226 lung, 93.8%; in the assay on NCI-H322M lung, 76.9%; in the assay with HOP-62 NSCLC, 61.3%; in the assay on NCI-H460 lung, 82.9%; in the assay with HOP-92 NSCLC it was 49.2%. Moreover, the growth was 70.9% in the assay with NCI-H522 lung; 58.3% in the assay on A549/ATCC NSCLC; 23.3% in the assay on 786-0 renal; 90.8% in the assay with COLO 205 colon; 95.6% with DU-145 prostate; 74.7% in the assay on K-562 leukemia. For the same compound, the growth in the assay on MALME-3M melanoma is 72.4%; with MDA-MB-231 breast, 67.4%; in the assay with RXF 393 renal it was 46.9%; in the assay with SF-268 CNS it was 75.5%; in the assay on SF-295 CNS, 89.8%; with UACC-257 melanoma, 80.6%. Moreover, the growth in the assay on M14 melanoma was 76.4%.
